According to PubChem BioAssay:

Assay: viability loss of caspase-8 NB7 cells with TRAIL – with/without TRAIL, luminescence panel, confirmation (AID 651596)
Settings: NB7 neuroblastoma + caspase-8, without TRAIL, NB7 Caspase-8, without TRAIL, mean of runs, at 10 µM

Q: Which activity does the source give for `Cc1c(C(=O)Nc2cccc([N+](=O)[O-])c2)csc1-c1ccccc1` here?
A: 48.1%

Q: Which activity does the source give for `COc1ccc(S(=O)(=O)N2CCC(C(=O)NCCC3=CCCCC3)CC2)cc1C` here?
A: 22.2%

Q: For `CC(=O)c1cccc(NC(=O)CSc2ccc(-c3ccc4c(c3)OCO4)nn2)c1`, which activity is on record?
A: 50%

Q: For `NC1=NC[C@H](CC2CCCCC2)N1CCc1cc(C(F)(F)F)cc(C(F)(F)F)c1`, which activity is on record?
A: 80%

Q: For `CCCCc1ccc(NC(=O)c2ccc(N(C)S(C)(=O)=O)cc2)cc1`, which activity is on record?
A: 19.9%

Q: For `CCc1ccc(-n2nc3cc(C)c(N)cc3n2)cc1`, which activity is on record?
A: 51.1%

Q: Which activity does the source give for `Cc1ccc2nc(-c3ccc(NC(=O)COC(=O)c4ccc([N+](=O)[O-])o4)cc3)sc2c1` here?
A: 69.9%

Q: For `O=C(Nc1ccc(N2CCN(C(=O)c3ccccc3)CC2)cc1)c1ccc([N+](=O)[O-])o1`, which activity is on record?
A: 99.3%

Q: With `CN(C)CCCN(C(=O)c1ccc(S(=O)(=O)N(C)C2CCCCC2)cc1)c1nc2ccc(Br)cc2s1` as the compound, how does the activity read?
A: 45%

Q: With `Cc1ccsc1/C=N/NC(=O)c1ccc2c(c1)OCCO2` as the compound, how does the activity read?
A: 68.2%

Q: With `COc1ccccc1-c1nnc(-c2ccc(C)cc2)o1` as the compound, how does the activity read?
A: 43.5%

Q: With `Cc1cc(C)c(C#N)c(SCc2nc3ccccc3c(=O)[nH]2)n1` as the compound, how does the activity read?
A: 82.5%

Q: With `CNc1nnc(-c2ccc(N(C)C)cc2)s1` as the compound, how does the activity read?
A: 61.2%

Q: Which activity does the source give for `O=C(NO)c1cc(OCC(F)(F)F)ccc1OCC(F)(F)F` here?
A: 71.4%

Q: With `Cc1ccc(-c2nnc(NC(=O)c3ccco3)s2)cc1` as the compound, how does the activity read?
A: 62.7%

Q: Which activity does the source give for `CC(=O)Nc1nc2ccccc2n1CCOc1ccccc1` here?
A: 49.5%

Q: Which activity does the source give for `CCN1CCN(Cc2ccc(NC(=O)c3cc(NC(=O)c4cncc(-c5ccc(C#N)cc5)c4)cc(OC)c3)cc2C(F)(F)F)CC1` here?
A: 98.7%
